Screening data deposited in PubChem BioAssay by National Center for Advancing Translational Sciences (NCATS).
The entries come from a sample that favours hits as a whole.
ERK EGF block – blocks ERK signaling stimulated by EGF; Potency, µM (series often up to 11.5 µM), without a hit: at the top dose activity change, negative = inhibition, actives largely listed as inhibitors; hit rate 0.41% among 130,000; HEK293-V1b, EGF-stimulated phospho-ERK AlphaScreen;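 note: potency is the fitted concentration of half-maximal effect; plate controls were stimulated vehicle wells for no effect and unstimulated vehicle basal for full effect; nearly all actives have a fitted effect of over 55% in size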
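In this qHTS, HEK293 cells with stable type-1 vasopressin (V1b) receptor were exposed to compound at 37C for 30 min, stimulated 5 min with EGF at 25 nM, lysed, and probed for phospho-ERK by AlphaScreen.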
pERK EGF inh – confirmation of ERK pathway inhibitors under EGF stimulation; Potency, µM (series often up to 57.5 µM), without a hit: at the top dose activity change, negative = inhibition, hits mostly inhibitors; AID 1725; hit rate 60% among 60; shares compounds with ERK EGF block; HEK293 EGF-stimulated ERK phosphorylation, AlphaScreen
c-Raf inh – blocks human c-Raf kinase activity; AID 1728; activity change, negative = inhibition, % at 76.9 µM; 70 tested, under 10 active; c-Raf kinase inhibition, homogeneous biochemical assay; shares compounds with ERK EGF block
MEK1 kinase inh – blocks human MEK1 kinase activity in ERK pathway follow-up; shares compounds with ERK EGF block; homogeneous MEK kinase activity assay, ERK pathway; Potency, µM (highest dose often 76.9 µM), for inactives: at the highest dose activity change, negative = inhibition, usual class: inhibitors; 70 tested, under 10 active
Numbers without * were called inactive; ? = inconclusive; . = no result given; [ ] = another dose, or the depositor's remark. Calls come from the whole dose curve; as a rule, active = well fitted curve in the direction sought with a large enough effect; inconclusive = small, poorly fitted or top-dose-only effect, or another doubt; inactive = no such curve, though single readings can be large; an effect the other way counts as inactive or inconclusive.

SMILES | ERK EGF block | others
COc1ccc(N=C2C(=Nc3ccc(OC)cc3)N(c3ccccc3)C(=S)N2C(=O)c2ccc(Cl)cc2)cc1 | 2.24µM* | pERK EGF inh=164.8%;c-Raf inh=-10.1;MEK1 kinase inh=-6.4%
COc1ccc(C(=O)c2ccc(Cl)c([N+](=O)[O-])c2)cc1 | 8.91µM* | pERK EGF inh=15.8µM*;c-Raf inh=?;MEK1 kinase inh=-7.9%
Cc1ccc(NC(=S)NC2CCN(Cc3ccccc3)CC2)c(C)c1 | 2.7%
C/C(=N\Nc1nnc(-c2ccccc2)c(-c2ccccc2)n1)c1cccc([N+](=O)[O-])c1 | ? | pERK EGF inh=-14.1%;c-Raf inh=-3.2;MEK1 kinase inh=-4.9%
C=CCC(Nc1ccc(OC)cc1)C(=O)OCC (stereo not given) | -7.2%
Cc1ccccc1NC(=S)NCC1CCN(C(C)c2ccccc2)C1 (stereo not given) | 7.6%[57.5 µM]
COc1ccccc1N1CCN(/N=C/c2cccc(OC)c2O)CC1 | -8.9%
COC(=O)[C@]1(C)CCC[C@]2(C)c3ccc(C(C)C)cc3C(=O)CC12 (stereo not given in full) | 36.0%
Cc1sc2ncnc(Nc3ccccc3)c2c1C | . | pERK EGF inh=?;c-Raf inh=-12.0;MEK1 kinase inh=-0.6%
COc1ccc(N2C(=O)CC(Sc3nc4ccccc4s3)C2=O)cc1OC (stereo not given) | -3.1%
COc1ccc(/C=N/Nc2ncnc3sc4c(c23)CCCC4)cc1OC | 14.5%
CC1(C(=O)Nc2cccc(S(=O)(=O)N3CCOCC3)c2)Cc2ccccc2C(=O)O1 (stereo not given) | -3.1%
COc1ccccc1NS(=O)(=O)c1cc(NC(=S)NCC2CCCO2)ccc1C (stereo not given) | 6.1%
COC(=O)c1cc(C(=O)N2CCOCC2)cc([N+](=O)[O-])c1 | -31.6%
CCc1c(C)sc(NC(=S)Nc2cccnc2)c1C(=O)OC | 34.3%
COc1ccc(CN2CCNC(=O)C2CC(=O)N2CCCO2)c(OC)c1 (stereo not given) | -6.3%
Fc1ccccc1SCc1nnc(-c2ccccc2Br)o1 | -1.1%
Cc1[nH]c2ccccc2c1/C=N/NC(=S)NC(C)C | -11.8%
Cc1ccc(S(=O)(=O)N2C(=O)/C(=C3\SC(=S)NC3=O)c3ccccc32)cc1 | 0.8%[57.5 µM]
COc1cccc(/C=N/Nc2cc(-n3nc(C)cc3-c3ccccc3)ncn2)c1O | 8.91µM* | pERK EGF inh=11.2µM*;c-Raf inh=?;MEK1 kinase inh=-7.2%
Cc1cccc(N=C2NC(=O)/C(=C/c3cccn3C)S2)c1 | 0.6%[57.5 µM]
CC(C)(CO)NCC(O)Cn1cc(C=O)c2ccccc21 (stereo not given) | 4.5%
CS(=O)(=O)N1CCC[C@@]2(CCN(C(c3ccccc3)c3ccccc3)C2)C1 | -2.9%
Cc1nc2cc(C)c(C)cc2s1 | -20.3%[57.5 µM]
O=C(Nc1cccc(F)c1)N1CCCC2(CCN(C(=O)c3csnn3)CC2)C1 | -11.6%
c1ccc(Nc2ncnc3sc4c(c23)CCC4)cc1 | . | pERK EGF inh=10µM*;c-Raf inh=-31.6;MEK1 kinase inh=17.7%
